{"source": "PubChem BioAssay AID431", "about": "(Sanford-Burnham Center for Chemical Genomics, 2006)", "note": "Out of some 63,000 compounds screened, about 1,100 (1.7%) were called active. This is one part of a sample in which actives are shown more often than they occur.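 Rule for the calls: active = compounds whose percent cytotoxicity in the single-dose primary screen, scaled between solvent and toxic-drug controls, exceeds 50; inactive = the rest.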 Entries with a potency or affinity are not part of this list.", "data": [{"assay": "viability loss of HPDE-C7K cells – cell-based, fluorescence, HTS, primary screen (AID 431);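 note: 0% = DMSO solvent wells and 100% = doxorubicin-treated wells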", "conditions": "HPDE-C7K KRASV12 cells, Alamar Blue viability, 48 h; at 10 µM; hits give high values", "values": [{"smiles": "Cc1noc(C(=O)Nc2c(C)nn(Cc3ccccc3)c2C)c1Cl", "cytotoxicity": "-3.9% (inactive)"}, {"smiles": "CCc1ccc(OCC(=O)N(C)C)c(Br)c1", "cytotoxicity": "7% (inactive)"}, {"smiles": "CS(=O)(=O)N1CCc2cc(-c3csc(NC(=O)Cc4cccs4)n3)ccc21", "cytotoxicity": "2.8% (inactive)"}, {"smiles": "CCCc1nnc(NC(=O)c2c(O)c3cccc4c3n(c2=O)CC4)s1", "cytotoxicity": "43.6% (inactive)"}, {"smiles": "CC(C)c1ccc2oc(-c3ccc(N)cc3)nc2c1", "cytotoxicity": "-11.3% (inactive)"}, {"smiles": "O=C(CC1Nc2ccccc2NC1=O)Nc1ccccc1", "note": "(configuration not stated)", "cytotoxicity": "-3.2% (inactive)"}, {"smiles": "COC(=O)[C@@H](NC(=O)Nc1ccccc1F)C(C)C", "cytotoxicity": "1.9% (inactive)"}, {"smiles": "COc1ccccc1-n1c(SC)nc(O)cc1=O", "cytotoxicity": "6.5% (inactive)"}, {"smiles": "CCOC(=O)c1ccc(NC(=O)CN2CCN(c3ccccc3)CC2)cc1", "cytotoxicity": "-0.6% (inactive)"}, {"smiles": "COc1ccccc1C(=O)Nc1nc2ccc(S(C)(=O)=O)cc2s1", "cytotoxicity": "-0.1% (inactive)"}, {"smiles": "CCOc1ccc(-c2nnn(CC(=O)Nc3ccccc3OC)n2)cc1OCC", "cytotoxicity": "-3.2% (inactive)"}, {"smiles": "CCC(C)C1C(C#N)=C(N)Oc2n[nH]c(C)c21", "note": "(configuration not stated)", "cytotoxicity": "7.5% (inactive)"}, {"smiles": "O=C(CSc1nc2ccccc2c(=O)n1Cc1ccco1)NCc1ccccc1", "cytotoxicity": "58.5% (active)"}, {"smiles": "CN(C)c1ccc(NC(=O)CN2CCC(C(=O)c3ccc(F)cc3)CC2)cc1", "cytotoxicity": "10.1% (inactive)"}, {"smiles": "CCCCn1nnnc1NCc1cccc(OC)c1OC", "cytotoxicity": "12.8% (inactive)"}, {"smiles": "Cc1cc(NC(=O)CSc2nc3c(c(=O)n2-c2ccccc2)SC(C)C3)no1", "note": "(configuration not stated)", "cytotoxicity": "5.9% (inactive)"}, {"smiles": "N/C(=N\\c1nc2c(c(=O)[nH]1)CCCC2)Nc1ccccc1", "cytotoxicity": "12.1% (inactive)"}, {"smiles": "COc1ccc(N2CCN(CC(=O)Nc3nc4c(s3)CC(C)CC4)CC2)cc1", "note": "(configuration not stated)", "cytotoxicity": "32.4% (inactive)"}, {"smiles": "CCS(=O)(=O)N1CCCC(C(=O)NCc2ccccc2Cl)C1", "note": "(configuration not stated)", "cytotoxicity": "14.1% (inactive)"}, {"smiles": "Cc1cccc(NC(=O)c2cnc3sccn3c2=O)c1C", "cytotoxicity": "0.5% (inactive)"}, {"smiles": "N#Cc1ccc(NC(=O)c2cc3cc4c5c(c3oc2=N)CCCN5CCC4)cc1", "cytotoxicity": "12.7% (inactive)"}, {"smiles": "Oc1c(CN2CCCCC2)cc(COCc2ccccc2)c2cccnc12", "cytotoxicity": "2.2% (inactive)"}, {"smiles": "CCOC(=O)c1cnc(SCC(=O)Nc2sc(C)c(C)c2C#N)nc1N", "cytotoxicity": "-2.2% (inactive)"}, {"smiles": "CCOC(=O)N1CCC(NC(=O)c2cc(C(=O)Nc3ccc(OCC)cc3)ccc2CO)CC1", "cytotoxicity": "1.5% (inactive)"}, {"smiles": "O=C(Oc1c(Cl)cc(Cl)c2cccnc12)N1CCOCC1", "cytotoxicity": "-2.4% (inactive)"}, {"smiles": "C=CCOc1nc2c(c(=O)n(C)c(=O)n2C)n1Cc1ccc(Cl)cc1Cl", "cytotoxicity": "-24.2% (inactive)"}, {"smiles": "N#Cc1c(-c2ccco2)nc(SCC(=O)Nc2cccc(Cl)c2)[nH]c1=O", "cytotoxicity": "17.5% (inactive)"}, {"smiles": "CC1=C(C#N)c2nc(N)c(C#N)c(C)c2/C1=C\\c1ccccc1", "cytotoxicity": "107% (active)"}, {"smiles": "COc1cc(OC)cc(-c2cc(NC(C)=O)n[nH]2)c1", "cytotoxicity": "-2% (inactive)"}, {"smiles": "CC1=C(C(=O)N(C)Cc2ccccc2)C2(CCC(C)CC2)OC1=O", "note": "(configuration not stated)", "cytotoxicity": "1.3% (inactive)"}, {"smiles": "COc1ccc(C/C(O)=C(\\C#N)c2nc3ccccc3s2)cc1", "cytotoxicity": "46.6% (inactive)"}, {"smiles": "Cc1nc(Nc2ccc(F)cc2)[nH]c(=O)c1CCC(C)C", "cytotoxicity": "66.2% (active)"}, {"smiles": "COc1cccc(-n2nnnc2SCC(=O)c2cc(OC)ccc2OC)c1", "cytotoxicity": "-8.2% (inactive)"}, {"smiles": "CCN1CCN(C2CCN(C(C)=O)CC2)CC1", "cytotoxicity": "5.4% (inactive)"}, {"smiles": "COc1cccc(Oc2cn[nH]c2-c2ccc(OC)cc2O)c1", "cytotoxicity": "80.7% (active)"}, {"smiles": "CC(C)(C#N)Nn1cnnc1", "cytotoxicity": "-13.8% (inactive)"}, {"smiles": "CN(C)CCCN1c2ccccc2CCc2ccc(Cl)cc21", "cytotoxicity": "47.6% (inactive)"}, {"smiles": "Cc1onc(-c2c(F)cccc2Cl)c1C(=O)NCCc1ccc(S(N)(=O)=O)cc1", "cytotoxicity": "-7.2% (inactive)"}, {"smiles": "O=C1CN(C(=O)c2cccs2)c2ccccc2N1", "cytotoxicity": "-12.5% (inactive)"}, {"smiles": "Cc1ccccc1-c1nnc2s/c(=C\\c3ccc(N(C)C)cc3)c(=O)n12", "cytotoxicity": "3.5% (inactive)"}, {"smiles": "CCOC(=O)C1=C(C)NC(SCC(=O)Nc2nc(C)cs2)=C(C#N)C1c1cccs1", "note": "(configuration not stated)", "cytotoxicity": "92.7% (active)"}, {"smiles": "CCCc1ccc(OCC(=O)O)cc1", "cytotoxicity": "2.3% (inactive)"}, {"smiles": "CCN(CC)S(=O)(=O)c1ccc(NC(=O)Cn2c(=O)oc3ccccc32)cc1", "cytotoxicity": "1.6% (inactive)"}, {"smiles": "COc1cccc(C2/C(=C(\\O)c3c(C)nc4c(C)cccn34)C(=O)C(=O)N2CCCN(C)C)c1OC", "note": "(configuration not stated)", "cytotoxicity": "-1.4% (inactive)"}, {"smiles": "CCOC(=O)NC1(C(F)(F)F)C(=O)NC(C)=C1C#N", "note": "(configuration not stated)", "cytotoxicity": "2.9% (inactive)"}, {"smiles": "COc1cc(C2CC(=O)c3cnc(N4CCN(Cc5ccccc5)CC4)nc3C2)cc(OC)c1OC", "note": "(configuration not stated)", "cytotoxicity": "50.1% (active)"}, {"smiles": "COc1ccccc1NC(=O)C1=C(C)NC(SCC(=O)c2ccc(C)cc2)=C(C#N)C1c1ccco1", "note": "(configuration not stated)", "cytotoxicity": "38.3% (inactive)"}, {"smiles": "COc1ccc(C2C(C(C)=O)=C(C)N=c3s/c(=C/c4ccc5c(c4)OCO5)c(=O)n32)cc1", "note": "(configuration not stated)", "cytotoxicity": "-10.1% (inactive)"}, {"smiles": "COc1ccc(NC(=O)C2CCN(S(=O)(=O)c3ccc(C)cc3)CC2)cc1OC", "cytotoxicity": "-26.5% (inactive)"}, {"smiles": "Cc1ccc(Nc2nc(N)nc(CN3CCN(c4ccccc4)CC3)n2)cc1Cl", "cytotoxicity": "54.7% (active)"}, {"smiles": "CCOc1cc(NC(=O)c2ccccn2)c(OCC)cc1NC(=O)CC(C)C", "cytotoxicity": "9.9% (inactive)"}, {"smiles": "CCOC(=O)c1c(C)oc2c1c(/C=N/c1ccccn1)c(O)c1ccccc12", "cytotoxicity": "4.3% (inactive)"}, {"smiles": "CCOc1ccc(NS(=O)(=O)c2ccc3[nH]c(=O)oc3c2)cc1", "cytotoxicity": "11.8% (inactive)"}, {"smiles": "Cc1cc(C)c2nc(SCC#N)cc(C)c2c1", "cytotoxicity": "15.7% (inactive)"}, {"smiles": "Cc1onc(-c2ccccc2)c1C(=O)N1CCCN(C(=O)c2c(-c3ccccc3)noc2C)CC1", "cytotoxicity": "-5.2% (inactive)"}, {"smiles": "CCOc1ccc(-c2cc(C(=O)N3CCN(c4ccccn4)CC3)c3ccccc3n2)cc1", "cytotoxicity": "53% (active)"}, {"smiles": "CC(=O)Nc1ccc(N(C(=O)c2cnccn2)C(C(=O)NC2CCCCC2)c2ccc(O)cc2)cc1", "note": "(configuration not stated)", "cytotoxicity": "-16.5% (inactive)"}, {"smiles": "COc1ccc(C2C(C(C)=O)=C(C)Nc3ncnn32)cc1OC", "note": "(configuration not stated)", "cytotoxicity": "-18.7% (inactive)"}, {"smiles": "COc1cccc(-c2nc(-c3ccc(NC(=O)c4cccnc4)cc3)no2)c1", "cytotoxicity": "44.3% (inactive)"}, {"smiles": "O=C(Nc1ccccc1)c1ccc(S(=O)(=O)NCc2ccco2)cc1", "cytotoxicity": "-6.4% (inactive)"}, {"smiles": "COc1cc(S(=O)(=O)N2CCN(c3ccccc3F)CC2)ccc1Cl", "cytotoxicity": "24% (inactive)"}, {"smiles": "Cc1c(C(=O)N2CCOCC2)[nH]c2c1C(=O)CC(c1ccc(Cl)cc1)C2", "note": "(configuration not stated)", "cytotoxicity": "-7.4% (inactive)"}, {"smiles": "COc1ccc(C2=CC(c3ccc(OC)c(OC)c3)n3nnnc3N2)c(OC)c1", "note": "(configuration not stated)", "cytotoxicity": "4% (inactive)"}, {"smiles": "CCCc1nc(N2CCCC2)c(C#N)c2c1CCCC2", "cytotoxicity": "87.9% (active)"}, {"smiles": "O=C(Nc1ccccc1C(F)(F)F)c1cc(S(=O)(=O)N2CCOCC2)ccc1F", "cytotoxicity": "24.1% (inactive)"}, {"smiles": "COn1cnnc1-c1ccccc1", "cytotoxicity": "-14.1% (inactive)"}, {"smiles": "COC(=O)Cc1ccc(NC(=O)c2ccc(Br)o2)cc1", "cytotoxicity": "8.9% (inactive)"}, {"smiles": "CCOc1ccc(N2CCCCn3c2nc2c3c(=O)[nH]c(=O)n2C)cc1", "cytotoxicity": "-9% (inactive)"}, {"smiles": "CCN=C1SC(C(N)=O)CC(=O)N1CC", "note": "(configuration not stated)", "cytotoxicity": "0.6% (inactive)"}, {"smiles": "CC(=O)Nc1ccc(OC(F)(F)C(F)C(F)(F)F)c(NC(C)=O)c1", "note": "(configuration not stated)", "cytotoxicity": "-5.3% (inactive)"}, {"smiles": "Cc1ccc(/C(O)=C2\\C(=O)C(=O)N(c3cc(C)on3)C2c2cccc(Br)c2)cc1", "note": "(configuration not stated)", "cytotoxicity": "48.2% (inactive)"}, {"smiles": "O=C1C(=O)N(CCOCCO)C(c2ccccn2)/C1=C(\\O)c1ccccc1", "note": "(configuration not stated)", "cytotoxicity": "-29.5% (inactive)"}, {"smiles": "COCCN(CC(=O)NCc1ccccc1)C(=O)CCC(=O)Nc1ccccn1", "cytotoxicity": "4.7% (inactive)"}, {"smiles": "O=S(=O)(Nc1ccc2c(c1)nc1n2CCN(Cc2ccccc2)C1)c1ccc(Cl)cc1", "cytotoxicity": "51.1% (active)"}, {"smiles": "O=S(=O)(c1ccc(F)cc1)N1CCN(c2ncnc3c2cnn3-c2ccccc2)CC1", "cytotoxicity": "-6.5% (inactive)"}, {"smiles": "Cc1ccc(CNc2oc(-c3cccs3)nc2C#N)cc1", "cytotoxicity": "0.3% (inactive)"}, {"smiles": "Cc1nnc(SCCn2c(N3CCCC(C)C3)nc3c2c(=O)n(C)c(=O)n3C)s1", "note": "(configuration not stated)", "cytotoxicity": "6.4% (inactive)"}, {"smiles": "COC(=O)C1CCN(C(=O)COC(=O)Cc2c[nH]c3ccccc23)CC1", "cytotoxicity": "2.5% (inactive)"}, {"smiles": "CCOC(=O)C1=C(C)NC(SCC(=O)Nc2cc(C)on2)=C(C#N)C1c1cccs1", "note": "(configuration not stated)", "cytotoxicity": "32.3% (inactive)"}, {"smiles": "COc1ccc(S(=O)(=O)NC2CC3CCC2C3)cc1Cl", "note": "(configuration not stated)", "cytotoxicity": "5% (inactive)"}, {"smiles": "O=C(CC(c1ccco1)C1CCCCC1=O)c1ccco1", "note": "(configuration not stated)", "cytotoxicity": "14.2% (inactive)"}, {"smiles": "N#CCSc1nnc2c(Cl)cc(Cl)cn12", "cytotoxicity": "7.2% (inactive)"}, {"smiles": "Cc1c(-c2ccccc2)c(P(=O)(N2CCOCC2)N2CCOCC2)c2ccccn12", "cytotoxicity": "-4.4% (inactive)"}, {"smiles": "COCCn1c(N)c(S(=O)(=O)c2cccs2)c2nc3ccccc3nc21", "cytotoxicity": "-1.6% (inactive)"}, {"smiles": "Cc1[nH]c2ccccc2c1NC(=O)CN1CCN(c2cccc(C(F)(F)F)c2)CC1", "cytotoxicity": "70% (active)"}, {"smiles": "CCn1c(SCC(=O)Nc2ccccc2OC)nnc1-c1cnccn1", "cytotoxicity": "-28% (inactive)"}, {"smiles": "CCc1ccc(OCC(=O)NCc2ccco2)c(Br)c1", "cytotoxicity": "-5.8% (inactive)"}, {"smiles": "CCn1c(SCC(=O)Nc2ccc(N3CCOCC3)c(Cl)c2)nnc1-c1ccc(N)cc1", "cytotoxicity": "3.4% (inactive)"}, {"smiles": "O=S(=O)(Nc1ccc(S(=O)(=O)N2CCCCC2)cc1)c1cccs1", "cytotoxicity": "-10.1% (inactive)"}, {"smiles": "CN1CCN(C2=C(Cl)C(=O)N(C3CCCCC3)C2=O)CC1", "cytotoxicity": "3% (inactive)"}, {"smiles": "COc1cc(C(=O)Nc2cccc(-c3nc4cc(C)ccc4o3)c2)cc(OC)c1OC", "cytotoxicity": "43.8% (inactive)"}, {"smiles": "CCCn1c(SCC(=O)Nc2sc(C)c(C)c2C(=O)OCC)nc2c1c(=O)n(C)c(=O)n2C", "cytotoxicity": "0.3% (inactive)"}, {"smiles": "O=C(COC(=O)CN1C(=O)c2ccccc2C1=O)Nc1ncc(Cl)cc1Cl", "cytotoxicity": "-11.3% (inactive)"}, {"smiles": "Cn1c2c(c(=O)n(C)c1=O)CN(Cc1ccc3c(c1)OCO3)CN2", "cytotoxicity": "4.8% (inactive)"}, {"smiles": "CC(=O)c1ccccc1OC(=O)c1ccco1", "cytotoxicity": "-0.8% (inactive)"}, {"smiles": "O=C(c1cccnc1)N1CCC(c2nc3ccccc3[nH]2)CC1", "cytotoxicity": "-11.8% (inactive)"}, {"smiles": "Cc1cc(C#N)c(C)n1-c1cc(C(F)(F)F)ccc1N1CCOCC1", "cytotoxicity": "-11.9% (inactive)"}]}]}
